Source: PubChem BioAssay
TIM10 inh: growth inhibitors of isogenic TIM10 control yeast, primary screen, counter-screen for tim10-1 yeast inhibitor project, luminescence, uHTS; actives 1.4% (n = 330,000); S. cerevisiae TIM10 strain growth, BacTiter-Glo luminescence, 24 h; inhibition, % at 10 µM;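 active = inhibition of 40% or more at the single tested concentration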;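 note: wild-type TIM10 isogenic control strain grown at permissive 25 °C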
tim10-1 inh: growth inhibitors of tim10-1 mutant yeast, primary screen, luminescence, uHTS; S. cerevisiae tim10-1 ts strain growth, BacTiter-Glo, 24 h; inhibition, % at 20 µM; actives 2.2% (n = 330,000); AID 463190, 2010;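 active = inhibition of at least 40%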;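 note: mutant grown at 25 °C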
SKKanGAS inh: S. pyogenes SKKanGAS growth inhibitors in kanamycin, primary screen, streptokinase expression inhibitor project, SKKanGAS strain, BacTiter-Glo luminescence; AID 1662, 2009; 6 h; actives 1.3% (n = 300,000); inhibition, % at 7.5 µM;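 active = mean replicate score, as percent of positive control median, at least 50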;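 note: strain carries kanamycin resistance gene driven by streptokinase promoter and grows in 40 µg/ml kanamycin; loss of luminescence reflects streptokinase promoter inhibition or plain growth inhibition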
Calb FLC: C. albicans growth inhibition with fluconazole, primary screen, CaCi-2 strain, Alamar Blue fluorescence | C. albicans CaCi-2 (fluconazole-resistant clinical isolate) + fluconazole, 48 h | growth inhibition, % (concentration not given with the values) | actives 0.57% (n = 300,000);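 active = growth inhibition above about 58% in most replicates, limit read from the data, passing the limit was not always enough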;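 note: all wells also contain fluconazole at 8 µg/ml as a sub-toxic cotreatment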
PfHsp90 yeast 2: growth inhibition of PfHsp90-expressing yeast, primary screen, antimalarial PfHsp90 inhibitor project, S. cerevisiae, BacTiter-Glo luminescence, single point, set 2; BacTiter-Glo ATP, 48 h; yeast lacking PDR1 and PDR3 efflux regulators; inhibition, % at 9.4 µM; actives 0.32% (n = 310,000); AID 504621, 2011;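 active = every replicate shows inhibition above about 80%, whatever the replicate mean, limit read from the data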
tim23-1 inh: growth inhibitors of tim23-1 mutant yeast, primary screen, luminescence, uHTS. inhibition, % at 20 µM. S. cerevisiae tim23-1 growth, BacTiter-Glo luminescence, 24 h. actives 1.3% (n = 330,000);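 active = growth inhibition of the mutant yeast at or above 50%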;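 note: temperature-sensitive mutant grown at 25 °C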
TIM10 conf: growth inhibitors of wild-type TIM10 yeast, confirmation, counter-screen for tim10-1 synthetic lethality project, single concentration, luminescence, S. cerevisiae; AID 463215, 2010; S. cerevisiae tim10 strain growth, BacTiter-Glo luminescence, 24 h; shares compounds with TIM10 inh; actives 63% (n = 4,600); inhibition, % at 10 µM;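 active = inhibition of yeast growth at or above a set limit in either of two replicates at 10 µM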; note: this counterscreen used the strain with wild-type TIM10
Of the large screens only hits and unclear results are named; the others gave an inactive call (follow-up assays come after a bar, where shown). A selection: hits, their analogues and other compounds. The true share with any hit is near 4.7%.

Cc1cccc(/N=C/c2sc3ccccc3c2O)n1	none
N#Cc1nc(-c2ccco2)oc1NCCc1ccccc1	TIM10 inh 65 | TIM10 conf 57
O=c1c(Cl)c(N/N=C/c2ccc(Br)cc2)cnn1-c1ccccc1	TIM10 inh 40.3 | TIM10 conf inactive
COc1ccc(NC(=S)NNC(=O)C2CC2c2ccc(C)cc2)cc1 (stereo not drawn)	none
COc1ccc(CCNc2oc(COc3ccc(F)cc3)nc2C#N)cc1	TIM10 inh 43 (no result: SKKanGAS inh, Calb FLC) | TIM10 conf 36
O=C(NCc1ccco1)c1ccccc1F	none
CCOC(=O)/C=C/C(=O)OCC(=O)NCc1ccccc1	TIM10 inh 42 (no result: SKKanGAS inh, Calb FLC) | TIM10 conf inactive
Cc1nc2nc(SCC(=O)O)nn2c(C)c1Cc1ccccc1Cl	none
CCOc1ccc(S(=O)(=O)N2CCCC(C(=O)N3CCCC3)C2)cc1 (stereo not drawn)	none
COc1cc(Nc2ccc(S(N)(=O)=O)cc2)c([N+](=O)[O-])nc1[N+](=O)[O-]	none
O=C(N/N=C/c1ccc(-c2cccc(C(F)(F)F)c2)o1)c1cccc(F)c1	TIM10 inh 44.9 | TIM10 conf 39.5
Cc1cccc(COCC(Cc2ccccc2)N2CCN(C(=O)c3ccc(Cl)c(Cl)c3)CCC2=O)c1 (stereo not drawn)	none
Cc1cc2c(SCC(=O)NC3CCCC3)ncnc2s1	none
COCCNC(=O)/C(C#N)=C/c1ccc(SC)cc1	none
CCN1CCN(Cc2ccc(NC(=O)c3cc(NC(=O)c4cc(C)on4)cc(OC)c3)cc2C(F)(F)F)CC1	none
Cc1nc(Nc2c(Cl)cccc2Cl)sc1C(=O)Nc1ccccc1	TIM10 inh 44 | TIM10 conf inactive
Cc1ccc(N(Cc2cc(=O)[nH]c3ccccc23)C(=O)CCl)c(C)c1	none
CC(=O)OCCCN1C(=O)c2cccc3cc(Br)cc(c23)C1=O	TIM10 inh 61 (no result: PfHsp90 yeast 2) | TIM10 conf inactive
COc1ccc(N2CCC(CNC(=S)Nc3c(C)cc(C)cc3C)C2)cc1 (stereo not drawn)	TIM10 inh 40.1 | TIM10 conf 55.7
O=C(c1ccc(Cn2c(=S)[nH]c3ccccc3c2=O)cc1)N1CCN(c2ccccn2)CC1	TIM10 inh 72.9, Calb FLC inconclusive (no result: PfHsp90 yeast 2) | TIM10 conf inactive
CCOC(=O)C1CCN(C(=O)CN2C(=O)CSc3ccc(S(=O)(=O)N4CCOCC4)cc32)CC1	none
Cn1cnnc1SCC(=O)Nc1ncc([N+](=O)[O-])s1	none (no result: SKKanGAS inh, Calb FLC, PfHsp90 yeast 2)
Cc1cc(C)cc(C(=O)OCC(=O)NC(=O)NC2CCCC2)c1	TIM10 inh 96.4 (no result: SKKanGAS inh, Calb FLC) | TIM10 conf inactive
COc1ccc(CC(=O)N/N=C/c2ccc(C)s2)cc1	none
CC(=O)Nc1ccc(OCC(=O)N2CCC(Cc3ccccc3)CC2)cc1	none
N/C(=N/O)c1nc(N2CCCC2)nc(N(c2ccccc2)c2ccccc2)n1	TIM10 inh 53.3 | TIM10 conf 36.5
COc1ccc(/C=N/NC(=S)NCC2CCCO2)cc1 (stereo not drawn)	TIM10 inh 44.4 | TIM10 conf inactive
CC(=O)Nc1cccc(Oc2ncnc3scc(-c4ccccc4)c23)c1	TIM10 inh 47.7 | TIM10 conf inactive
CN1C(=O)/C(=N\OC(=O)c2cccc3ccccc23)c2ccccc21	none
Cc1cc(-c2ccccc2)nc(N/N=C/c2ccco2)n1	TIM10 inh 45, Calb FLC inconclusive (no result: PfHsp90 yeast 2) | TIM10 conf 37
O=C(CN1C(=O)NC(c2ccc(F)cc2)C1=O)NC1CCCCC1 (stereo not drawn)	none (no result: SKKanGAS inh, Calb FLC)
COc1ccccc1-c1c(C)nn2c(N3CCC(C)CC3)cc(C)nc12	TIM10 inh 40 | TIM10 conf 47
